High-throughput results as filed in PubChem BioAssay.
RORg inh: qHTS for inhibitors of ROR gamma transcriptional activity; Drosophila S2 Gal4-RORgamma UAS-luciferase reporter, 20 h; Potency, µM (highest dose often 53.6 µM), for the others: top-dose activity change, negative = inhibition, actives largely listed as inhibitors; 310,000 tested, 5.4% active; AID 2551, 2010; further: nearly all actives have a fitted effect of over 60% in size
Target sequence (P51450 whole entry, looked up, the tested form may be a part): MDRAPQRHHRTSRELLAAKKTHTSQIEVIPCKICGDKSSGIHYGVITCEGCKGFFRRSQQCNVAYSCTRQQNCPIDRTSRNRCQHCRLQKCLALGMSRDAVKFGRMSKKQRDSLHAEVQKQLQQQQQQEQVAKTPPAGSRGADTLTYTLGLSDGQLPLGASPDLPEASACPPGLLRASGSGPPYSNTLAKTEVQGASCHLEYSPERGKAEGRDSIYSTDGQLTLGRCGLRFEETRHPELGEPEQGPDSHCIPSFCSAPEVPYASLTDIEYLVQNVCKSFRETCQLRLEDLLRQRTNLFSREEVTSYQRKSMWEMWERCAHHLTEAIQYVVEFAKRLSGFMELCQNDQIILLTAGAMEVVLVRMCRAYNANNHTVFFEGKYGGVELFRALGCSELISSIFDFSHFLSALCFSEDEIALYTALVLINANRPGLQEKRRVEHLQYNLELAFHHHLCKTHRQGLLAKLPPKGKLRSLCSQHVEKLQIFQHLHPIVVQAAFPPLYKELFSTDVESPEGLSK
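Schneider cells (Drosophila), stable Gal4 DBD–ROR gamma + UAS-luc; 1 hr cmpd preincubation; Cu2+ induction 700 uM final; 20 hr ambient; luminescence.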
Luc counter: Counterscreen for Luciferase (Kinase-Glo TM) Inhibition. Kinase-Glo luciferase, ATP luminescence, 8 min. 200,000 tested, 0.28% active. Potency, µM (series often up to 38.3 µM), without a hit: top-dose activity change, negative = inhibition, usual class: inhibitors. Luciferin 4-monooxygenase (Photuris pensylvanica), Q27757; further: nearly all actives have a fitted effect of over 60% in size
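Kinase-Glo luciferase light output from ATP and luciferin was measured with 10 uM ATP, within the enzyme's linear range. Buffer: 50 mM imidazole pH 7.2, 50 mM KCl, 7 mM MgCl2, 0.01% Tween 20, 0.05% BSA; luminescence read after 8 min at ambient temperature.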
Gal4-VP16 FLuc: VP16 counterscreen qHTS for inhibitors of ROR gamma transcriptional activity; Drosophila S2 Gal4-VP16 UAS-luciferase, luminescence, 20 h; Potency, µM (highest dose often 53.6 µM), for the others: top-dose activity, negative = inhibition, actives largely listed as inhibitors; 310,000 tested, 3.5% active;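 further: Gal4-VP16 expression switched on by copper sulfate through the metallothionein promoter; nearly all actives have a fitted effect of over 50% in size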
* hit, by the source's call; [ ] = dose if it differs, or a comment. In the library only some 6.4% were active in any assay of this set; here they are far more common. The call rests on the fitted dose curve; in most records, active means well fitted curve in the direction sought with a large enough effect; inconclusive means small, poorly fitted or top-dose-only effect, or another doubt; inactive means no such curve, though single readings can be large; an effect the other way counts as inactive or inconclusive. On the % scale 0 is the no-effect control and ±100 the full control effect; potency means the concentration at half of the fitted maximal effect.

`CCN1/C(=C\C=C(C(C)=O)C(C)=O)Sc2ccccc21` gave RORg inh 10.4%, Luc counter -1.2% and Gal4-VP16 FLuc 13.1%.
O=C(c1ccc(NC(=O)C2(c3ccccc3)CCCC2)cc1)N1CCOCC1 was read as RORg inh inconclusive and Gal4-VP16 FLuc 0.7%.
For COc1ccc(OC)c(NC(=O)NCCCCc2ccccc2)c1 the results were RORg inh -2.4% and Gal4-VP16 FLuc -8.6%.
For Cc1ccc(NC(=O)c2noc3c2CCC3)cc1C the results were RORg inh inconclusive, Luc counter -21.8% and Gal4-VP16 FLuc inconclusive.
For CC(C)CC(=O)NC(=S)N1CCN(c2ccc([N+](=O)[O-])cc2Cl)CC1 the results were RORg inh 3.55µM*, Luc counter 6.1% and Gal4-VP16 FLuc inconclusive.
O=c1ccnc(Nc2ccc3c(c2)OCCO3)[nH]1 was read as RORg inh -1.6% and Gal4-VP16 FLuc -7.8%.
For COC(=O)c1sc(NC(=O)c2c(C)noc2C)nc1C the results were RORg inh -9.9% and Gal4-VP16 FLuc -7.3%.
Screening Cc1ccc2nc(-c3cccc(N)c3)[nH]c2c1 returned RORg inh 7.94µM*, Luc counter 10µM* and Gal4-VP16 FLuc 8.91µM*.
Screening CCCOc1ccc(CCC(=O)O)cc1 returned RORg inh 16.1%, Luc counter 3.2% and Gal4-VP16 FLuc 5.1%.
Screening COC(=O)N[C@@H](/C=C/c1ccccc1)C[N+](=O)[O-] returned RORg inh -2.7%, Luc counter 1.6% and Gal4-VP16 FLuc -1.7%.
Screening CN1CCC(N(C)C(=S)NC(=O)c2cc(-c3cccc(Br)c3)nc3ccccc23)CC1 returned RORg inh 0.251µM*, Luc counter -2.6% and Gal4-VP16 FLuc 0.891µM*.
CC(=O)c1cccc(NS(=O)(=O)c2ccc(N/C=C/C(=O)c3ccc(F)cc3)cc2)c1 was read as RORg inh inconclusive, Luc counter 4.4% and Gal4-VP16 FLuc 4.47µM*.
O=C(CN1C(=O)C2CCCCC2C1=O)OCC(=O)c1ccc(Cl)s1 (stereo unspecified) was read as RORg inh 18.4%, Luc counter -0.8% and Gal4-VP16 FLuc 6.0%.
Screening CCOc1cc(C(=S)N2CCCCC2)ccc1OS(=O)(=O)c1ccc(Br)cc1 returned RORg inh 7.08µM*, Luc counter 0.1% and Gal4-VP16 FLuc -11.9%.
`COc1cc(OC)c(/C=N/n2c(C3CCCCC3)n[nH]c2=S)c(OC)c1` gave RORg inh -34.8% and Gal4-VP16 FLuc -2.2%.
Cc1cc([N+](=O)[O-])c2c(c1C)C1C=CCC1C(c1ccccn1)N2 (stereo unspecified) was read as RORg inh inconclusive, Luc counter -7.9% and Gal4-VP16 FLuc 13.9%.
`COc1ccc(NC(=S)/N=C(\N)Nc2nc(C)c3ccc(C)cc3n2)cc1` gave RORg inh 0.631µM*, Luc counter -0.8% and Gal4-VP16 FLuc 2µM*.
Screening O=C(C[n+]1ccccc1)Nc1ccccc1Br returned RORg inh 1.26µM*, Luc counter -1.7% and Gal4-VP16 FLuc 2.82µM*.
`COc1cnc(-c2ccccn2)nc1Sc1ccc(C)cc1` gave RORg inh 1.12µM*, Luc counter 0.6% and Gal4-VP16 FLuc 10µM*.
Screening CCCC(=O)Nc1nnc(CC(=O)N2CCCC2)s1 returned RORg inh 1.26µM*, Luc counter 8.4% and Gal4-VP16 FLuc -6.1%.
For O=C(Nc1ccc(Oc2ccc(NC(=O)Nc3ccccc3Cl)cc2)cc1)Nc1ccccc1Cl the results were RORg inh 2.51µM* and Gal4-VP16 FLuc inconclusive.
`Cc1ccc(C(=O)NN2C(=O)/C(=C/c3cn(C)c4ccccc34)SC2=S)cc1` gave RORg inh 10.0%, Luc counter 0.6% and Gal4-VP16 FLuc -14.1%.
`N#CCCn1cc(/C=N/O)c(-c2ccc(-c3ccccc3)cc2)n1` gave RORg inh 8.9%, Luc counter -7.1% and Gal4-VP16 FLuc 3.9%.
COc1ccccc1-c1noc(CCCC(=O)NC2CCCC2)n1 was read as RORg inh -5.8% and Gal4-VP16 FLuc 4.2%.
`CN1N=C2c3ccccc3CCC2C1c1ccc(Cl)cc1` (stereo unspecified) gave RORg inh 12.6% and Gal4-VP16 FLuc 8.0%.
For C=C(C)CNC(=S)Nc1cccc2cnccc12 the results were RORg inh -17.6% and Gal4-VP16 FLuc -23.0%.
`CC(C)NC(=O)c1ccc2c3n(nc2c1)-c1ccccc1CO3` gave RORg inh 3.98µM* and Gal4-VP16 FLuc 4.47µM*.
S=c1[nH]nc(Cc2ccccc2)n1-c1ccc(Cl)cc1 was read as RORg inh 2.24µM*, Luc counter -3.0% and Gal4-VP16 FLuc inconclusive.
Screening O=C(O)CSc1nnc(-c2ccc3c(c2)OCO3)o1 returned RORg inh inconclusive, Luc counter -8.5% and Gal4-VP16 FLuc inconclusive.
CCOc1cc2[nH]c(=S)n(C3CCN(Cc4ccccc4)CC3)c(=O)c2cc1OCC was read as RORg inh inconclusive, Luc counter -1.7% and Gal4-VP16 FLuc inconclusive.
O=[N+]([O-])C(=C1SCCS1)C(=C(Cl)Cl)N1CCCCC1 was read as RORg inh -5.6%, Luc counter 2.8% and Gal4-VP16 FLuc -26.3%.
Screening Cc1cc(C)nc(SCC(=O)Nc2ccnc3ccccc23)n1 returned RORg inh 2.24µM*, Luc counter -0.9% and Gal4-VP16 FLuc 0.891µM*.
Screening CC(NC(=O)COc1ccccc1F)C1CC2CCC1C2 (stereo unspecified) returned RORg inh -12.5%, Luc counter 2.8% and Gal4-VP16 FLuc 10.0%.
For CCOc1ccc(NC(=S)Nc2ccc(F)cc2)cc1 the results were RORg inh 12.6µM* and Gal4-VP16 FLuc inconclusive.
`CCN(c1ccc(OCC(=O)OCC(=O)Nc2ccc(F)c(F)c2F)cc1)S(=O)(=O)c1ccccc1` gave RORg inh -5.3%, Luc counter -2.6% and Gal4-VP16 FLuc 0.3%.
For Cc1ccc(CNCC(O)(c2ccccc2)c2ccccc2)cc1 the results were RORg inh inconclusive and Gal4-VP16 FLuc -12.0%.
Screening COc1ccc(C)cc1Cn1c(S(C)(=O)=O)nc2ccccc21 returned RORg inh -21.2%, Luc counter 4.2% and Gal4-VP16 FLuc -5.7%.
For Cn1c(-c2nc(-c3ccccc3)cs2)nc2ccccc21 the results were RORg inh inconclusive, Luc counter -0.2% and Gal4-VP16 FLuc -6.6%.
O=C(NCc1cccc(F)c1)C1CCC(=O)N(C2CC2)C1 (stereo unspecified) was read as RORg inh 35.4% and Gal4-VP16 FLuc 3.0%.
COc1ccc(-c2cn[nH]c2-c2ccc(OCc3ccccc3)cc2O)cc1 was read as RORg inh 6.31µM* and Gal4-VP16 FLuc inconclusive.
CC(=O)c1c(C(C)=O)c(C)n(C(c2ccccc2)c2ccccc2)c1C was read as RORg inh 3.3%, Luc counter 3.3% and Gal4-VP16 FLuc -8.4%.
`Cc1ccc(C)c(/C=N/NC(=S)NCCc2ccccc2)c1` gave RORg inh 7.08µM*, Luc counter -6.5% and Gal4-VP16 FLuc 7.94µM*.
For CC(=O)NCCn1c(SCC(=O)NCCC2=CCCCC2)nc2ccccc2c1=O the results were RORg inh -5.9%, Luc counter 0.0% and Gal4-VP16 FLuc -8.5%.
